For assay [1], the target named is Calcium and integrin-binding protein 1 (Homo sapiens) (UniProt Q99828). Description: Primary qHTS for Identification of Calcium Integrin Binding Protein 1 (CIB1) Competitor (AID 1508620).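 Also: GST tagged CIB1 binding a fluorescein labelled alphaIIb integrin peptide tracer; top concentration of the series differs between compounds.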 As to conditions: CIB1-GST / FITC-alphaIIb peptide fluorescence polarization; series mostly up to 114 µM. In short, it runs like this:
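Fluorescence polarization competition: GST-tagged CIB1 (1 uM final) preincubated with compound 15 min at room temperature, then FITC-labelled alphaIIb peptide (100 nM final) added. After 15 min at room temperature, polarization read at Ex 480/Em 540.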

A short description of assay [2]: A High-Content qHTS Against Drug Library for the Identification of Small Molecules that Inhibit DYT1 Early Onset Primary Dystonia-Associated Cell Pathology (AID 1645839; calls by dose curve; also: potency is read from the fitted curve at half-maximal effect). As to conditions: HEK293 Flp-In EGFP-delE TorsinA, punctate imaging, 48 h; series mostly up to 46.1 µM. The procedure, abridged:
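Flp-In T-REx 293 cells with tetracycline-inducible EGFP-delE hTOR1A (WT EGFP-hTOR1A as reference), 800 cells/well; compound added with tetracycline, 48 h at 37 C. Fixed, permeabilized cells imaged; %pathology (punctate TorsinA) primary, cell count counterscreen.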

In assay [3] the target is Cytochrome P450 2C9 (Homo sapiens) (UniProt P11712). Description: Cytochrome P450 family 2 subfamily C member 9 (CYP2C9) small molecule antagonists: luciferase biochemical (cell-free) qHTS assay (AID 1645842; active = well fitted curve in the direction sought with a large enough effect in the repeat runs; an effect the other way counts as inactive or inconclusive; also: nearly all actives have a fitted effect of over 55% in size; also: potency is read from the fitted curve at half-maximal effect). To be noted: P450-Glo CYP2C9 enzyme assay, luciferin luminescence; series mostly up to 57.4 µM. In short, it runs like this:
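Luminescence, after 20 min with luciferin detection reagent, reflected CYP2C9 turnover during a 1 h NADPH-driven reaction at 37C. Enzyme-substrate mix contained 0.4% bovine serum albumin and was preincubated with compound 10 min at room temperature.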

The target in assay [4] is Cytochrome P450 2D6 (Homo sapiens) (UniProt P10635). In words: Cytochrome P450 family 2 subfamily D member 6 (CYP2D6) small molecule antagonists: luciferase biochemical (cell-free) qHTS assay (AID 1645840; active = well fitted curve in the direction sought with a large enough effect in the repeat runs; an effect the other way counts as inactive or inconclusive; also: nearly all actives have a fitted effect of over 55% in size; also: potency is read from the fitted curve at half-maximal effect). As to conditions: P450-Glo CYP2D6 enzyme, luciferin luminescence, 1 h; series mostly up to 57.4 µM. The procedure, abridged: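 P450-Glo luminescent screen: recombinant CYP2D6 enzyme–proluciferin substrate mix preincubated with compound 10 min at room temperature, then NADPH regeneration added for 1 h at room temperature. Detection reagent added for 20 min; luciferin light read as relative luminescence units.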
On the technique in general: Quantitative high-throughput screening tests each substance at several concentrations.

Assay [5] is described as follows: Primary qHTS for small molecule stabilizers of the endoplasmic reticulum resident proteome: Secreted ER Calcium Modulated Protein (SERCaMP) assay (AID 1508630). To be noted: SH-SY5Y GLuc-SERCaMP (Gaussia luciferase released on ER calcium loss) secretion, thapsigargin, luminescence; series mostly up to 38.4 µM. The procedure, abridged: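 GLuc-SERCaMP-expressing SH-SY5Y cells, pretreated 16 h with compound, are challenged with thapsigargin to empty ER calcium stores; after 4 h, coelenterazine is added directly to the medium and luminescence is imaged.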

For assay [6], the target named is Cytochrome P450 3A4 (Homo sapiens) (UniProt P08684). Description: Cytochrome P450 family 3 subfamily A member 4 (CYP3A4) small molecule antagonists: luciferase qHTS assay (AID 1645841; active = well fitted curve in the direction sought with a large enough effect in the repeat runs; an effect the other way counts as inactive or inconclusive; also: nearly all actives have a fitted effect of over 45% in size). As to conditions: P450-Glo CYP3A4 enzyme assay, luciferin luminescence; series mostly up to 57.4 µM. The procedure, abridged: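 P450-Glo CYP3A4 enzyme with proluciferin substrate preincubated 10 min with compound at room temperature, then NADPH regeneration 1 h. Luciferin detection reagent added for 20 min; luminescence recorded. Ketoconazole positive control.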

Results filed as inconclusive are left out. Entries that show only a call come without a potency. Activity calls are given as the source filed them. Unless noted, calls follow the shape of the dose curve; as a rule, active = well fitted curve in the direction sought with a large enough effect; inconclusive = small, poorly fitted or top-dose-only effect, or another doubt; inactive = no such curve, though single readings can be large; an effect the other way counts as inactive or inconclusive.

Sequence of Cytochrome P450 2D6 (Homo sapiens) (P10635 whole entry, looked up): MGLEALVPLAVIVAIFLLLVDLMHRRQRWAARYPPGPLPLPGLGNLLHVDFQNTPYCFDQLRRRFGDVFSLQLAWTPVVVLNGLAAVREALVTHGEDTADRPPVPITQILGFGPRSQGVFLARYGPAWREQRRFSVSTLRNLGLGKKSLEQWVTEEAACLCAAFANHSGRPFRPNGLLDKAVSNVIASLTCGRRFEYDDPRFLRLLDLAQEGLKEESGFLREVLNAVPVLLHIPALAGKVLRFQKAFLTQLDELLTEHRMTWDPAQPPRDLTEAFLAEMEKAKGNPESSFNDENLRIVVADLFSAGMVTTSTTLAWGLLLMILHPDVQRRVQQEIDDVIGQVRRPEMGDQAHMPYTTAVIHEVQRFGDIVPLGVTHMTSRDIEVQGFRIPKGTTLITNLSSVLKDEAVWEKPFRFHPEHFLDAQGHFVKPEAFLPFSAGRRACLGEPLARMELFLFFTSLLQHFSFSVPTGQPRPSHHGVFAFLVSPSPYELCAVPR
Sequence of Cytochrome P450 2C9 (Homo sapiens) (P11712 whole entry, looked up): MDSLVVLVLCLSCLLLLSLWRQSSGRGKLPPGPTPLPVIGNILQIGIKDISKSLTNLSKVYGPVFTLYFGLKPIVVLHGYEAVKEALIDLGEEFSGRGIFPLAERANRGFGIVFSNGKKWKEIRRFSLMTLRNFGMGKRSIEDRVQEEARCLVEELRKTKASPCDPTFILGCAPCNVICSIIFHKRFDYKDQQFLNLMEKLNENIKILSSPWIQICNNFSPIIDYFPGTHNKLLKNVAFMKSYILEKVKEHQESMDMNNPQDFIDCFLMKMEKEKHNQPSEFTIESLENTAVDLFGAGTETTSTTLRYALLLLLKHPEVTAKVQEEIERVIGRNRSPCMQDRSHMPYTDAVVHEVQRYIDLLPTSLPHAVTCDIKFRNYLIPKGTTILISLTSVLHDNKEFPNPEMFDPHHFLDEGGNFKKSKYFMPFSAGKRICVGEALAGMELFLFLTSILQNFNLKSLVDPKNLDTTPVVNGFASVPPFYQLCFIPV
Sequence of Calcium and integrin-binding protein 1 (Homo sapiens) (Q99828 whole entry, looked up): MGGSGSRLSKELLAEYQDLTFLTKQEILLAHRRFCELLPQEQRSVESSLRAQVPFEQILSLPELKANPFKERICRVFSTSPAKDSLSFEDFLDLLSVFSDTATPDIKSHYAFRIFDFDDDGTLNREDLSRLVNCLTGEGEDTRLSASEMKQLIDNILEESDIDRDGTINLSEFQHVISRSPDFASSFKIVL
Sequence of Cytochrome P450 3A4 (Homo sapiens) (P08684 whole entry, looked up): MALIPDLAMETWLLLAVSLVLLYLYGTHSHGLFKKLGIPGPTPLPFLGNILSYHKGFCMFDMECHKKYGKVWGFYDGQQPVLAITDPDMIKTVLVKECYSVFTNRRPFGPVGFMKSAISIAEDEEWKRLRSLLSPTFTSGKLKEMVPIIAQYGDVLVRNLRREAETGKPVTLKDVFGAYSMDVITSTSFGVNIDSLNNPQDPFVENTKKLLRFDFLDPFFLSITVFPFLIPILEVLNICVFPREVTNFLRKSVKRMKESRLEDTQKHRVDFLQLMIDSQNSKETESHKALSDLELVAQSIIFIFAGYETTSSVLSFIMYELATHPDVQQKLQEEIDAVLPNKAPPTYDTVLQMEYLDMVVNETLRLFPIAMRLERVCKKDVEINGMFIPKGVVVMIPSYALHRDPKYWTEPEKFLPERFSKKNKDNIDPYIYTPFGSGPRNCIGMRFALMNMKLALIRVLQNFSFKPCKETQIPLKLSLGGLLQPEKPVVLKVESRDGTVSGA

For the compound `O=C1CN(/N=C/c2ccc([N+](=O)[O-])o2)C(=O)N1`, the Potency result in assay [1], in assay [2] and in assay [3] was “inactive” in each case.

On to `NC(=O)C(c1ccccc1)(c1ccccc1)[C@@H]1CCN(CCc2ccc3c(c2)CCO3)C1`, for which the Potency entry in assay [1] and in assay [3] was “inactive” throughout. Moreover, the Potency in assay [4] was 0.617 µM (active).

Consider `O=C(c1cc(O)c(O)c([N+](=O)[O-])c1)c1ccccc1F`, for which the Potency entry in assay [5] is “inactive”.

As to `CN(C)c1nc2c(Br)c(Br)c(Br)c(Br)c2[nH]1`, in assay [5], the Potency entry is “inactive”.

As for `CCCCC/C=C\CC(O)/C=C/c1cccc(CC(O)CCCCO)n1` (configuration not stated), the Potency result in assay [5] is “inactive”.

Regarding `CCc1c(C(=O)NCCc2ccc(N3CCCCC3)cc2)[nH]c2ccc(Cl)cc12`, in assay [5], the Potency result is “inactive”.

Take `CN(C)[C@@H]1C(=O)C(C(=O)NCN2CCCC2)=C(O)[C@@]2(O)C(=O)C3=C(O)c4c(O)cccc4[C@@](C)(O)C3C[C@@H]12` (some centres not stated): the Potency entry in assay [5], in assay [2] and in assay [3] was “inactive” in each case.

In the case of `NCCNC(=O)c1ncsc1-c1cccc(F)c1`, the Potency result in assay [5] is “inactive”.

Regarding `Nc1cc(-c2ccncc2)c[nH]c1=O`, the Potency entry in assay [5] and in assay [2] was “inactive” each time. Also, the results for the Potency in assay [4] and in assay [3] were 12.3 µM (active) and 11 µM (active), respectively.

As to `COc1cccc2c1C(=O)c1c(O)c3c(c(O)c1C2=O)C[C@@](O)(C(=O)CO)C[C@@H]3O[C@H]1C[C@H](N)[C@H](O[C@@H]2CCCCO2)[C@H](C)O1`, the Potency result in assay [5] and in assay [4] was “inactive” throughout. For the same compound, the Potency is 10 µM (active) in assay [2] and 12.3 µM (active) in assay [3].

Take `O=c1[nH]c2cc(Cl)c(Cl)cc2[nH]c1=O`: in assay [5], the Potency entry was “inactive”.

With `C#CCN1C(C)=C(C(=O)OC)C(c2cccc([N+](=O)[O-])c2)C(C(=O)OCC)=C1C` (configuration not stated), in assay [5], the Potency entry is “inactive”.

Regarding `CCCn1c(=O)c2[nH]c(-c3ccc(OCC(=O)NCCN)cc3)nc2n(CCC)c1=O`, the Potency entry in assay [5] is “inactive”.

As for `CC1(C)C[C@@H]1C(=O)N/C(=C\CCCCSC[C@H](N)C(=O)O)C(=O)O`, the Potency entry in assay [5] is “inactive”.

For `C=CC(=O)c1ccc(CCCCCC)cc1`, the Potency result in assay [5] is “inactive”.

On to `CCCCCCCCCCCCCCCCCCNC(=O)OCC(COP(=O)([O-])OCC[n+]1ccsc1)OC` (configuration not stated), for which the Potency entry in assay [5] is “inactive”.

For the compound `Oc1c(Br)cc(Br)c2cccnc12`, the Potency result in assay [5], in assay [4] and in assay [3] was “inactive” in each case. In addition, the Potency in assay [2] is 5.62 µM (active). For the same compound, in assay [6], the compound was classed as inactive.

For the compound `N=C(N)SCCc1ccc(CCSC(=N)N)cc1`, the Potency entry in assay [5] is “inactive”.

`C[N+](C)(C)CC(=O)[O-]`: in assay [5], the Potency entry was “inactive”.

As to `OCC1O[C@H]([S-])[C@H](O)[C@@H](O)[C@@H]1O.[Au+]` (some centres not stated), the Potency result in assay [5] was “inactive”.

In the case of `CCCCN1CCC(n2c(=O)[nH]c3ccccc32)CC1`, the Potency result in assay [5] was “inactive”.

In the case of `C[N+](C)(CCCCCC[N+](C)(C)CCCN1C(=O)c2cccc3cccc(c23)C1=O)CCCN1C(=O)c2cccc3cccc(c23)C1=O`, the Potency entry in assay [5] was “inactive”.

With `CCCCCC(O)c1cccc(OCc2ccc3ccccc3n2)c1` (configuration not stated), the Potency result in assay [5] was “inactive”.

With `O=[N+]([O-])c1ccc2c(c1)S(=O)(=O)C=C2`, the Potency result in assay [5] is “inactive”.

Take `C[C@@H](NC(=O)/C(C#N)=C/c1ccc(O)c(O)c1)c1ccccc1`: in assay [5], the Potency entry was “inactive”.

`CN1CCC[C@H]1c1cccnc1`: in assay [5], the Potency entry is “inactive”.

In the case of `O=C(OCc1ccccc1)c1ccccc1`, the Potency result in assay [5], in assay [2], in assay [4] and in assay [3] was “inactive” throughout.

With `O=C(O)/C=C/C(O)c1ccc(Cl)cc1` (configuration not stated), the Potency entry in assay [5] was “inactive”.

Source of the values: PubChem BioAssay (NCATS).
